For one sequence, binding signal results are on record in paper PMC7862700, “An all-to-all approach to the identification of sequence-specific readers for epigenetic DNA modifications on cytosine”.

Common to all, as to test: DAPPL (digital affinity profiling via proximity ligation, sequencing); 10 mM Tris-HCl pH 7.5, 50 mM NaCl, 1 mM DTT, 4% glycerol, room temperature, 30 min; GST-TFs on glutathione beads, 16-mer random dsDNA library, 0.1% formaldehyde crosslink after washing; high values mean tight binding
Assay [1] deals with T1, FEV (Homo sapiens, UniProt Q99581 1-238).
T1 sequence: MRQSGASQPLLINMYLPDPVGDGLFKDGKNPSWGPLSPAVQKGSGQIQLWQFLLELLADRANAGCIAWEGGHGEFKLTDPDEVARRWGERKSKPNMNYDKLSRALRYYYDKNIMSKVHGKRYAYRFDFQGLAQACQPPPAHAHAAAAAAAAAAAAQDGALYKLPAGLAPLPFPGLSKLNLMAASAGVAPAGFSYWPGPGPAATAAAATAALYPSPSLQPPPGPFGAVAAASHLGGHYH
Particulars: protein: recombinant; tags: N-terminal GST; dsDNA, one strand shown. The method, boiled down: (§1)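 Sequencing on an Illumina NextSeq500 followed washing, crosslinking with 0.1% formaldehyde, proximity ligation (BsaI/T4 ligase, 1 h, 37 °C) and PCR amplification of pools that had been incubated for 30 min at room temperature with 200 nmole of a random double-stranded 16-mer DNA library in Tris/NaCl/DTT/glycerol buffer. Each pool held DNA-barcoded human transcription factors, expressed in yeast as GST fusions and captured on glutathione beads, plus a tag-only sample. Binding signal is a hexamer's read frequency for a factor divided by its frequency in the tag-only sample.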

In assay [2] the target is ETV5 (Homo sapiens, UniProt P41161 1-510). Particulars: protein: recombinant; tags: N-terminal GST; dsDNA, one strand shown. The method, boiled down: as §1
Chain of ETV5 (P41161 whole entry): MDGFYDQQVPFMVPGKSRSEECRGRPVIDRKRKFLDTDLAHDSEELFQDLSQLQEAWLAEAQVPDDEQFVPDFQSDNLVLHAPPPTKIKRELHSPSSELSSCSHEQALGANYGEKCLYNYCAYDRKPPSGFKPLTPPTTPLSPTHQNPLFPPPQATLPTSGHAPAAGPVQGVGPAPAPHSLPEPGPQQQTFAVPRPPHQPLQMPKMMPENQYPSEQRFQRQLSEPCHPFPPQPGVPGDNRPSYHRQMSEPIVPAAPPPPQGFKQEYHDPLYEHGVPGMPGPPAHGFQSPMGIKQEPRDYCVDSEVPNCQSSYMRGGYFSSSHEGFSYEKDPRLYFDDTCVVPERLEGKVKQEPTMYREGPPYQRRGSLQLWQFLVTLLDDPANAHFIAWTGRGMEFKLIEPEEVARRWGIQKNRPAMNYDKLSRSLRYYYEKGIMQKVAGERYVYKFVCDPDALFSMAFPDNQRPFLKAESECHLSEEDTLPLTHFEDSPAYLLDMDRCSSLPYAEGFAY
For assay [3], the target named is HSF1 (Homo sapiens, UniProt Q00613 1-529). Particulars: protein: recombinant; tags: N-terminal GST; chain copies: 3; dsDNA, one strand shown. The method, boiled down:
as §1

The target of assay [4] is T2, SPIC (Homo sapiens, UniProt Q8N5J4 1-248).
T2 sequence: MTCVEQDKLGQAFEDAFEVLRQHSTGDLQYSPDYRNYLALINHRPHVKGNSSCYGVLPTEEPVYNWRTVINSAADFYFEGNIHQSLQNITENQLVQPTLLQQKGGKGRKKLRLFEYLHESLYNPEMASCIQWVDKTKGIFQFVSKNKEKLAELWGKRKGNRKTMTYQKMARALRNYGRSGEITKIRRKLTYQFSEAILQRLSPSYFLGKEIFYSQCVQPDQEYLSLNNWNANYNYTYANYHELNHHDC
The note with it: protein: recombinant; tags: N-terminal GST; dsDNA, one strand shown. The method, boiled down: as §1

Assay [5] deals with ELF4 (Homo sapiens, UniProt Q99607 1-663). Particulars: protein: recombinant; tags: N-terminal GST; dsDNA, one strand shown. The method, boiled down: as §1
Chain of ELF4 (Q99607 whole entry): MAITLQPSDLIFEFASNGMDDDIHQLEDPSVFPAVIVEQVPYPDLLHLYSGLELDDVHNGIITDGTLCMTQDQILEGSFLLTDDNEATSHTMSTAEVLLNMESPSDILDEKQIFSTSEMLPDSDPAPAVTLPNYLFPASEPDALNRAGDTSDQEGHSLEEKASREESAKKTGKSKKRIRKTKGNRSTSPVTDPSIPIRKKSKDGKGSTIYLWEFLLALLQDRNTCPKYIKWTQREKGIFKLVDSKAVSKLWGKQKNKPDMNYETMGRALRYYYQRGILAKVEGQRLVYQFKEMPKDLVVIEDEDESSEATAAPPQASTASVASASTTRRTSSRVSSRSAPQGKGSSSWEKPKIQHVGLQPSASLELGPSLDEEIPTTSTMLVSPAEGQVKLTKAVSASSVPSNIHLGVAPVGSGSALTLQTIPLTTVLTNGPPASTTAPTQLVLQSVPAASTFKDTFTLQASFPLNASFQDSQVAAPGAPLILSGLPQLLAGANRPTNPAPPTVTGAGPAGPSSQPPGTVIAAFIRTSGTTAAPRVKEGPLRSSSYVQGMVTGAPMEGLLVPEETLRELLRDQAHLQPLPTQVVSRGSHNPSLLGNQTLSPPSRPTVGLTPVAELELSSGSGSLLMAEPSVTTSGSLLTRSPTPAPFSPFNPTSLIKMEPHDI
Assay [6] deals with T3, ELK4 (Homo sapiens, UniProt P28324-2 1-405).
T3 sequence: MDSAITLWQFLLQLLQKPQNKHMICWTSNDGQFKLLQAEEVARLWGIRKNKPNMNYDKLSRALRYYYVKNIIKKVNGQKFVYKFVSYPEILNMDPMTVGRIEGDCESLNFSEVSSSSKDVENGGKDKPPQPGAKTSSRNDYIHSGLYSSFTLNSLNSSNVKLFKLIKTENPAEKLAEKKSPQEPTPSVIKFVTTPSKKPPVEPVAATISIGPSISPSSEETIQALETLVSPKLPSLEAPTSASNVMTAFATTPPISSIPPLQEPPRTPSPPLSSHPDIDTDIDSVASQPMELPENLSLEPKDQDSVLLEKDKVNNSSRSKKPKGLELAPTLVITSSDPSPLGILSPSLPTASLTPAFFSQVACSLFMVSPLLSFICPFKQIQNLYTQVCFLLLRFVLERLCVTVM
Particulars: protein: recombinant; tags: N-terminal GST; dsDNA, one strand shown. The method, boiled down:
as §1

Assay [7] concerns the target T4, ETV2 (Homo sapiens, UniProt O00321 1-342).
T4 sequence: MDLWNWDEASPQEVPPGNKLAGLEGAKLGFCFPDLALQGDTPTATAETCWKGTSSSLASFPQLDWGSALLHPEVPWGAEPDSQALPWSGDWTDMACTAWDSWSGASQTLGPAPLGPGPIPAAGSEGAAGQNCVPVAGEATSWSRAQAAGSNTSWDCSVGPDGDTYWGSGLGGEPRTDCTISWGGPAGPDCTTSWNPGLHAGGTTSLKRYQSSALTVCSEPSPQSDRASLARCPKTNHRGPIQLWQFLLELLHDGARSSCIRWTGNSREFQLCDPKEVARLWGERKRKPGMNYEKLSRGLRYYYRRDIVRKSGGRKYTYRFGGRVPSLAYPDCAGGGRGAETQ
Particulars: protein: recombinant; tags: N-terminal GST; dsDNA, one strand shown. The method, boiled down: as §1

Assay [8] addresses T5, ELF3 (Homo sapiens, UniProt P78545 1-371).
T5 sequence: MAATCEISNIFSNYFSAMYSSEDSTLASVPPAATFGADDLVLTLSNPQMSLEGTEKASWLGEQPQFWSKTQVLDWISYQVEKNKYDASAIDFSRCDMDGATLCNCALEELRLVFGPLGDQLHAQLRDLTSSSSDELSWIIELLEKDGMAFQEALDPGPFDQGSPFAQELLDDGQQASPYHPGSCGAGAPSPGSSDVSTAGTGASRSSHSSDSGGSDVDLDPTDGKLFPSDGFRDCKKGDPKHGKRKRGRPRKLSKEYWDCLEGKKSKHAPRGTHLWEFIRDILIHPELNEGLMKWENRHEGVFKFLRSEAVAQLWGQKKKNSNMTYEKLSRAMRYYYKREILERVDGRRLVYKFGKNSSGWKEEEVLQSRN
Particulars: protein: recombinant; tags: N-terminal GST; dsDNA, one strand shown. The method, boiled down: as §1

For assay [9], the target named is CRX (Homo sapiens, UniProt O43186 1-299). Particulars: protein: recombinant; tags: N-terminal GST; dsDNA, one strand shown. The method, boiled down:
as §1

Assay [10] addresses ETV1 (Homo sapiens, UniProt P50549 1-477). Particulars: protein: recombinant; tags: N-terminal GST; dsDNA, one strand shown. The method, boiled down:
as §1

For assay [11], the target named is T6, ERF (Homo sapiens, UniProt P50548 1-548).
T6 sequence: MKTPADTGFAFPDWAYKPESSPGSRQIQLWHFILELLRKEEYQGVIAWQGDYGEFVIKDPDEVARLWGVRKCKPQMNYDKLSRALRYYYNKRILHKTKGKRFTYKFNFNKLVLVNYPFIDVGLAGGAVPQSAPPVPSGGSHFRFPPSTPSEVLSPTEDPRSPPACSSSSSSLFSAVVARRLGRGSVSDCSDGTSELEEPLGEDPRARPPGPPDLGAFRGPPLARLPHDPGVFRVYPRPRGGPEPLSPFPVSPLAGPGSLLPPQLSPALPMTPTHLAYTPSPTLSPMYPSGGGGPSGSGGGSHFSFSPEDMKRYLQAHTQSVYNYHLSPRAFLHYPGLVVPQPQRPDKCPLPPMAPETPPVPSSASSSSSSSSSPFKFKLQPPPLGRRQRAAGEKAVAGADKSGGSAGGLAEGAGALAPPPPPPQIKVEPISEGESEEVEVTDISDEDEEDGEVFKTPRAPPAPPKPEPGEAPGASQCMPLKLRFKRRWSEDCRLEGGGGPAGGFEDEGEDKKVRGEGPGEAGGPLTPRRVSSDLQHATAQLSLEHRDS
The note with it: protein: recombinant; tags: N-terminal GST; dsDNA, one strand shown. The method, boiled down:
as §1

The target in assay [12] is T7, ETV3L (Homo sapiens, UniProt Q6ZN32 1-361).
T7 sequence: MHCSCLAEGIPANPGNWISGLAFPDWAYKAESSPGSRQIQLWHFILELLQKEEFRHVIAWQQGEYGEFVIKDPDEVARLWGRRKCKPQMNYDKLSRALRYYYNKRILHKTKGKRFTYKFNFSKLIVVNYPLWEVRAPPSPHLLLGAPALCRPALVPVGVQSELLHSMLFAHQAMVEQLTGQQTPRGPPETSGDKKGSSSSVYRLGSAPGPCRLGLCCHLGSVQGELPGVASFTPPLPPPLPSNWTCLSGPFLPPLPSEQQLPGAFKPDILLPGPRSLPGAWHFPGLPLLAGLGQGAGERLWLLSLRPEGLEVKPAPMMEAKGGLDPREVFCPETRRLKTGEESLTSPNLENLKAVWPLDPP
The note with it: protein: recombinant; tags: N-terminal GST; dsDNA, one strand shown. The method, boiled down:
as §1

Assay [13] concerns the target T8, ETS2 (Homo sapiens, UniProt P15036 1-469).
T8 sequence: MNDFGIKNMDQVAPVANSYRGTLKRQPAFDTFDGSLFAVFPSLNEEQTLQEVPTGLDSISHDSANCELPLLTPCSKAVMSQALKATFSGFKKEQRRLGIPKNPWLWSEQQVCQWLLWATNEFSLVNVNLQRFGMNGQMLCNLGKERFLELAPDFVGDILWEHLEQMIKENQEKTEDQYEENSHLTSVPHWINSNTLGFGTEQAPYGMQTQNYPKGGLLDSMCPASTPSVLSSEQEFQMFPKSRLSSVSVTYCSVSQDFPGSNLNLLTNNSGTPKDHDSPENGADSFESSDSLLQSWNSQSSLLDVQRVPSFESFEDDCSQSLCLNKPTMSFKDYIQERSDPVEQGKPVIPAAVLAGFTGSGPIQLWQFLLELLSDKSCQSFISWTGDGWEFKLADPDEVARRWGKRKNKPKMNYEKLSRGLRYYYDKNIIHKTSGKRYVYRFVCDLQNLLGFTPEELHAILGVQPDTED
Particulars: protein: recombinant; tags: N-terminal GST; dsDNA, one strand shown. The method, boiled down:
as §1

Assay [14] addresses T9, SPDEF (Homo sapiens, UniProt O95238 1-335).
T9 sequence: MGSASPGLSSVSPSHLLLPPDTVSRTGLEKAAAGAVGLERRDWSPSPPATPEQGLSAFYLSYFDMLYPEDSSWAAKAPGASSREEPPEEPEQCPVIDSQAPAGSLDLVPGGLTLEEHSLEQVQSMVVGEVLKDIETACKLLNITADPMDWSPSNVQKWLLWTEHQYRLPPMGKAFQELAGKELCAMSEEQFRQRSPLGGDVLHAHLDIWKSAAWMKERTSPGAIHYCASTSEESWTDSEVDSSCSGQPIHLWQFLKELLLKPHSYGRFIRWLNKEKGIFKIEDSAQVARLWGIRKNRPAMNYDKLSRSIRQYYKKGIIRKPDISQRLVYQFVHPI
Particulars: protein: recombinant; tags: N-terminal GST; dsDNA, one strand shown. The method, boiled down: as §1

Assay [15] has as its target T10, ETV7 (Homo sapiens, UniProt Q9Y603 1-341).
T10 sequence: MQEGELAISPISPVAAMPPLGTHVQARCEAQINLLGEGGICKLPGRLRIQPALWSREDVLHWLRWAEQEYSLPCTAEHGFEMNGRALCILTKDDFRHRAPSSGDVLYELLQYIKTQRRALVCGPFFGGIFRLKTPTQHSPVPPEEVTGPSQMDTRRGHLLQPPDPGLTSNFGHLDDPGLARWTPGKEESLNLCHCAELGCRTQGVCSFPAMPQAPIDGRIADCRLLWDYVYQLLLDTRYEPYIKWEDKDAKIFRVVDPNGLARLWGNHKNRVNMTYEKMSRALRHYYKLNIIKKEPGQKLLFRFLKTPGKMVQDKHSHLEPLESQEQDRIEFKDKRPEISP
Particulars: protein: recombinant; tags: N-terminal GST; dsDNA, one strand shown. The method, boiled down:
as §1

In assay [16] the target is T11, ELF5 (Homo sapiens, UniProt Q9UKW6-2 1-255).
T11 sequence: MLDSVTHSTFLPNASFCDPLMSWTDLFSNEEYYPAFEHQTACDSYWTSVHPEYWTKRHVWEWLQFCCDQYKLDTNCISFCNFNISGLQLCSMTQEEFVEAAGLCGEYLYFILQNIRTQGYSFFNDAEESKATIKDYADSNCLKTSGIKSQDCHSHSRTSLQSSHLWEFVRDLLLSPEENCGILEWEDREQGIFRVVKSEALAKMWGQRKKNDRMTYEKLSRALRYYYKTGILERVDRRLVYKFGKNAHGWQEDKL
The note with it: protein: recombinant; tags: N-terminal GST; dsDNA, one strand shown. The method, boiled down: as §1

Assay [17] has as its target T12, ETV3 (Homo sapiens, UniProt P41162-2 1-143).
T12 sequence: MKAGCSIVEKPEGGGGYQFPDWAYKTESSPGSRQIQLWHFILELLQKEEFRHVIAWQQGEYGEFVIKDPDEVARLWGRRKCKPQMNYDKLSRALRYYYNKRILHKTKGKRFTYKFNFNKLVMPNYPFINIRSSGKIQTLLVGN
Particulars: protein: recombinant; tags: N-terminal GST; dsDNA, one strand shown. The method, boiled down: as §1

Assay [18] addresses ETV6 (Homo sapiens, UniProt P41212 1-452). Particulars: protein: recombinant; tags: N-terminal GST; dsDNA, one strand shown. The method, boiled down:
as §1

Chain of HSF1 (Q00613 whole entry): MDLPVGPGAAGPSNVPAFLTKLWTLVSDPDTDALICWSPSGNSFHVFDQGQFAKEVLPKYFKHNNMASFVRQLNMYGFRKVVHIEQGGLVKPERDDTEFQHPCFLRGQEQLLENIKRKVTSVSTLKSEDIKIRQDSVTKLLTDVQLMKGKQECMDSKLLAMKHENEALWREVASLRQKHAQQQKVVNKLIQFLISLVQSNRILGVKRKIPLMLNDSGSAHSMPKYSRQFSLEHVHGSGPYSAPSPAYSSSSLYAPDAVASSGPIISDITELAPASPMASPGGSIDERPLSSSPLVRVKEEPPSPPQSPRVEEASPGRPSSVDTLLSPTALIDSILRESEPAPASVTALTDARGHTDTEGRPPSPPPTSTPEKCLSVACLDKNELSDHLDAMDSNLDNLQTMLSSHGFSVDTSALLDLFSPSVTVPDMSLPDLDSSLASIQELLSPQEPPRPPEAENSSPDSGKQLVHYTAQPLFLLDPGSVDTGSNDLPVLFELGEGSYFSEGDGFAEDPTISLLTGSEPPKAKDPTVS
Chain of ETV6 (P41212 whole entry): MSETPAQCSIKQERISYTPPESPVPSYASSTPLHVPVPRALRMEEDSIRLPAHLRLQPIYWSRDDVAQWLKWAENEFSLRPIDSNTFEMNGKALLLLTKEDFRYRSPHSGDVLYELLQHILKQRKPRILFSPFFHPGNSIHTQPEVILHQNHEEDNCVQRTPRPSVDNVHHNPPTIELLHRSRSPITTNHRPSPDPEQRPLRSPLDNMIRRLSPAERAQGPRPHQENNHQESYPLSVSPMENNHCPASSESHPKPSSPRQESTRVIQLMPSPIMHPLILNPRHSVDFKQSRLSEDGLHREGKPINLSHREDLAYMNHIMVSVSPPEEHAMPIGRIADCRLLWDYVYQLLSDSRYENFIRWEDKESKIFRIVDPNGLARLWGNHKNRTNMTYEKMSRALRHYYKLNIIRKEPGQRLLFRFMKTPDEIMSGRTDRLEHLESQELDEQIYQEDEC
Chain of CRX (O43186 whole entry): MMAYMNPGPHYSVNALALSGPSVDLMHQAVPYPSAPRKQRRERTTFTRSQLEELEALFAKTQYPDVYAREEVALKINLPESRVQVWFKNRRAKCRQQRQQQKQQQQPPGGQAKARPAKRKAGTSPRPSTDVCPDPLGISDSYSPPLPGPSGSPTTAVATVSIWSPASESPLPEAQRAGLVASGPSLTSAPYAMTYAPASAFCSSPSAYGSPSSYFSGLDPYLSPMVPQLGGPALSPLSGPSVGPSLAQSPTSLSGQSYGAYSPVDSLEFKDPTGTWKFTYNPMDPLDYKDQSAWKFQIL
Chain of ETV1 (P50549 whole entry): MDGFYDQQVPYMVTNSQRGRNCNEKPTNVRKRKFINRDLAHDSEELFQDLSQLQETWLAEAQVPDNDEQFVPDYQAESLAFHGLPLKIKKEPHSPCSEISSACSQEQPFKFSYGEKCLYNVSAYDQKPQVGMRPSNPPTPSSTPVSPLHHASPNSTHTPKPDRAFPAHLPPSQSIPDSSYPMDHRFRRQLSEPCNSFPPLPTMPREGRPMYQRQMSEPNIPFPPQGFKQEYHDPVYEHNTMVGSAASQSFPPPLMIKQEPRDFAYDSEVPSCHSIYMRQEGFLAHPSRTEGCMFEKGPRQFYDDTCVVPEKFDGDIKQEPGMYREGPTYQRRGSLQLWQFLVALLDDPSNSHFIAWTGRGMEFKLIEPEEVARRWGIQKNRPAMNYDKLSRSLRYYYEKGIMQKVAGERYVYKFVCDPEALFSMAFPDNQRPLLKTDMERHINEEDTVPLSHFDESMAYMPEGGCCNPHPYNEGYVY

As for ATCTTG, the binding signal is 1.33 fold enrichment (6-mer frequency, TF over GST control) in [1]; 1.2 fold enrichment (6-mer frequency, TF over GST control) in [2]; 1.43 fold enrichment (6-mer frequency, TF over GST control) in assay [3]; 1.39 fold enrichment (6-mer frequency, TF over GST control) in assay [4]; 1.33 fold enrichment (6-mer frequency, TF over GST control) in [5]; 1.39 fold enrichment (6-mer frequency, TF over GST control) in assay [6]. In addition, the binding signal in assay [7] is 1.35 fold enrichment (6-mer frequency, TF over GST control); in assay [8] it was 1.5 fold enrichment (6-mer frequency, TF over GST control); in [9], 1.54 fold enrichment (6-mer frequency, TF over GST control); in [10], 1.25 fold enrichment (6-mer frequency, TF over GST control); in [11], 1.29 fold enrichment (6-mer frequency, TF over GST control); in [12] it was 1.31 fold enrichment (6-mer frequency, TF over GST control). For the same sequence, the binding signal in assay [13] is 1.33 fold enrichment (6-mer frequency, TF over GST control); in [14] it was 1.27 fold enrichment (6-mer frequency, TF over GST control); in [15] it was 1.24 fold enrichment (6-mer frequency, TF over GST control); in assay [16] it was 1.23 fold enrichment (6-mer frequency, TF over GST control); in assay [17], 1.37 fold enrichment (6-mer frequency, TF over GST control); in [18] it was 1.18 fold enrichment (6-mer frequency, TF over GST control).
